Source: PubChem BioAssay (EPA / NIEHS)
“And” between values parts separate entries of the source, which are not always exact repeats. Equal entries are not always repeated. Records with an inconclusive call do not appear. The source made the active and inactive calls. Rule for the calls, unless noted: active = hit-call score of the fitted dose curve at least 0.9, where 1 is the maximum; inconclusive = response in the unintended direction; inactive = score below 0.9.

Assays:
[1] = molecular target: Estrogen receptor beta (Homo sapiens) (UniProt Q92731); assay: OT_ER_ERbERb_0480: Odyssey Thera (OT) 8-hour HEK293T Protein-Complementation Assay for Estrogen Receptor-beta/-beta Homodimer (AID 2283357);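 note: active means signal gain over DMSO baseline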
Outline: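 Readout: increase in mean fluorescence intensity (nucleus for agonists; nucleus plus cytoplasm for antagonists) relative to DMSO, from a reporter-fragment complementation of human ER-beta LBD homodimer in HEK293T cells dosed 8 hours.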

[2] = CEETOX_H295R_OHPREG: CeeTox H295R High-throughput Steroidogenesis Assay for OH-Pregnenolone (OHPREG) (AID 2283434; active = hit-call score of the fitted dose curve at least 0.9, where 1 is the maximum; inactive = score below 0.9); settings: actives raise or lower the signal
Outline: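 Human adrenal H295R cells were prestimulated 48 h with 10 uM forskolin, then exposed 48 h to chemical in 0.1% DMSO. Medium 17alpha-hydroxypregnenolone was quantified by HPLC-MS/MS after MTBE extraction; bidirectional fitting versus DMSO baseline.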

[3] = CEETOX_H295R_OHPROG: CeeTox H295R High-throughput Steroidogenesis Assay for OH-Progesterone (OHPROG) (AID 2283435; active = hit-call score of the fitted dose curve at least 0.9, where 1 is the maximum; inactive = score below 0.9;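 note: 17alpha-hydroxyprogesterone secreted into medium measured by HPLC-MS/MS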); settings: actives raise or lower the signal
Outline: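 Secreted 17alpha-hydroxyprogesterone is read by tandem MS from media of forskolin-primed H295R cells dosed with chemical for 48 h. Activity is fitted in both directions against DMSO baseline; cytotoxic concentrations are re-tested diluted.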

[4] = CEETOX_H295R_PROG: CeeTox H295R High-throughput Steroidogenesis Assay for Progesterone (PROG) (AID 2283442; active = hit-call score of the fitted dose curve at least 0.9, where 1 is the maximum; inactive = score below 0.9;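 for AC50: human H295R adrenal cells primed with 10 µM forskolin before dosing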); settings: actives raise or lower the signal
Outline: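 Progesterone secreted by human H295R cells was measured by LC-MS/MS following 48 h chemical exposure at 0.1% DMSO, preceded by 48 h forskolin (10 uM) stimulation. Same-well MTT viability; cytotoxic concentrations diluted 10- or 100-fold and retested.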

[5] = CEETOX_H295R_MTT_cell_viability: Viability Assessment in the CeeTox HT-H295R MTT Assay (AID 2283718; active = hit-call score of the fitted dose curve at least 0.9, where 1 is the maximum; inactive = score below 0.9)
Outline: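 H295R cells prestimulated 48 h with 10 uM forskolin, then exposed 48 h to test chemical (0.1% DMSO final). Viability by MTT (0.5 mg/ml, 4 h, 37 C), absorbance 570/650 nm; percent change versus DMSO, bidirectional fit.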

[6] = CCTE_Harrill_HTTr_Viability_MCF7: CCTE's 6-hour Cell Viability Assessment for the High-Throughput Transcriptomics (HTTr) Platform, in MCF-7 cells cultured in DMEM + 10% fetal bovine serum, Harrill Lab (AID 2284010; active = hit-call score of the fitted dose curve at least 0.9, where 1 is the maximum; inactive = score below 0.9)
Outline: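 Viability measured through PI dye exclusion by high-content imaging at 6 h post-dosing.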

[7] = read-out: Basic fibroblast growth factor (bFGF), FGF2 (gene 2247); assay: BSK_MyoF_bFGF: BioMAP Diversity Plus: MyoF Assay for Basic fibroblast growth factor (bFGF) Biomarker Activity (AID 2284246; active = hit-call score of the fitted dose curve at least 0.9, where 1 is the maximum; inactive = score below 0.9); settings: primary human lung fibroblasts
Outline: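 In this multiplexed cell system, lung fibroblasts (human primary) receive test chemical for 24 h before ELISA detection of bFGF; DMSO defines baseline and the analysis direction is positive.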

[8] = read-out: Plasminogen activator inhibitor-1 (PAI1), SERPINE1 (gene 5054); assay: BSK_MyoF_PAI1: BioMAP Diversity Plus: MyoF Assay for Plasminogen activator inhibitor-1 (PAI1) Biomarker Activity (AID 2284256; active = hit-call score of the fitted dose curve at least 0.9, where 1 is the maximum; inactive = score below 0.9;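 for outcome: PAI-1 protein level measured by ELISA in fibroblast cultures; PAI-1 read 24 h after compound addition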); settings: primary human lung fibroblasts
Outline: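 Human lung fibroblasts (MyoF system) were exposed to test chemicals for 24 h, then PAI-1 was quantified by ELISA. Activity was fitted in the positive (signal-gain) direction relative to DMSO vehicle as baseline.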

[9] = read-out: Interleukin-8 (IL8), CXCL8 (gene 3576); assay: BSK_MyoF_IL8: BioMAP Diversity Plus: MyoF Assay for Interleukin-8 (IL8) Biomarker Activity (AID 2284261; active = hit-call score of the fitted dose curve at least 0.9, where 1 is the maximum; inactive = score below 0.9); settings: primary human lung fibroblasts
Outline: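 IL-8 quantified by ELISA after 24 h compound exposure of primary human lung fibroblasts. SRB staining of parallel cultures flagged cytotoxicity; DMSO served as baseline.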

Decorin, DCN (gene 1634) = assay: BSK_MyoF_Decorin: BioMAP Diversity Plus: MyoF Assay for Decorin Biomarker Activity (AID 2284265; active = hit-call score of the fitted dose curve at least 0.9, where 1 is the maximum; inactive = score below 0.9); settings: primary human lung fibroblasts
Outline: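 Decorin protein was quantified by ELISA 24 h after chemical addition to primary human lung fibroblasts and analysed as increase over DMSO. Cytotoxicity was tracked in parallel cultures by SRB total-protein staining read at 560 nm.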

[10] = BSK_MyoF_SRB: Viability Assessment in the BioMAP Diversity Plus: MyoF Assay (AID 2284267; active = hit-call score of the fitted dose curve at least 0.9, where 1 is the maximum; inactive = score below 0.9;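 note: total protein by SRB absorbance in parallel cultures as cytotoxicity measure; cells assessed 24 h after compound addition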); settings: primary human lung fibroblasts
Outline: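 Cytotoxicity in primary human lung fibroblasts is gauged by SRB total-protein staining 24 h after dosing, with DMSO as the negative control.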

[11] = tested on: rat Monoamine Oxidase, MAO-A, Central (MAOAC), gene 29253; assay: NVS_ENZ_rMAOAC: NovaScreen (NVS) Enzymatic Assay for rat Monoamine Oxidase, MAO-A, Central (MAOAC) (AID 2283243);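 note: potency refers to inhibition seen as signal drop below DMSO baseline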
Outline: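 Inhibition of rat brain-derived MAO-A was read by scintillation counting after 1.5 h exposure. Compounds screened first at 25 uM in duplicate, then in dose series if active.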

[12] = molecular target: Norway rat Vesicular Monoamine Transporter (VMAT2), neurotransmitter transporter, Slc18a2 (gene 25549) (UniProt Q01827); assay: NVS_TR_rVMAT2: NovaScreen (NVS) Transporter Assay for Norway rat Vesicular Monoamine Transporter (VMAT2), neurotransmitter transporter (AID 2283376);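 note: actives lower the bound radioligand signal below the DMSO level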
Outline: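 Rat forebrain tissue preparation used in a cell-free radioligand binding format; displacement read by filter-based scintillation counting 1 hour after dosing. Primary screen in duplicate at 25 uM, actives then run in concentration series; loss of signal versus DMSO baseline.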

[13] = molecular target: human CYP4F12, CYP4F12 (gene 66002) (UniProt Q9HCS2); assay: NVS_ADME_hCYP4F12: NovaScreen (NVS) CYP450-related Enzyme Activity (ADME) Assay for human CYP4F12 (AID 2283111)
Outline: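 Cell-free fluorescence assay of recombinant human CYP4F12 activity on a specific substrate, read 0.5 h after dosing. Primary screen in duplicate at 10 uM, then concentration series for actives; loss of signal fitted against acetonitrile negative control.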

[14] = molecular target: human Protein Tyrosine Phosphatase Receptor Type C (PTPRC), PTPRC (gene 5788) (UniProt P08575); assay: NVS_ENZ_hPTPRC: NovaScreen (NVS) Enzymatic Assay for human Protein Tyrosine Phosphatase Receptor Type C (PTPRC) (AID 2283212)
Outline: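 Yeast-extracted human PTPRC used in a cell-free colorimetric enzyme activity read-out, 1 h after dosing. Primary screen in duplicate at 25 uM; actives rerun in concentration-response up to 50 uM, DMSO as baseline.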

[15] = molecular target: human Acetylcholinesterase (AChE), ACHE (gene 43) (UniProt P22303); assay: NVS_ENZ_hAChE: NovaScreen (NVS) Enzymatic Assay for human Acetylcholinesterase (AChE) (AID 2283129)
Outline: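 Cell-free colorimetric enzyme-activity assay; compounds read 0.33 hour after dosing, loss of signal vs DMSO baseline. Primary screen in duplicate at 25 uM single concentration, with active compounds retested in concentration series.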

Sequence of human Protein Tyrosine Phosphatase Receptor Type C (PTPRC), PTPRC (gene 5788) (P08575 whole entry, looked up): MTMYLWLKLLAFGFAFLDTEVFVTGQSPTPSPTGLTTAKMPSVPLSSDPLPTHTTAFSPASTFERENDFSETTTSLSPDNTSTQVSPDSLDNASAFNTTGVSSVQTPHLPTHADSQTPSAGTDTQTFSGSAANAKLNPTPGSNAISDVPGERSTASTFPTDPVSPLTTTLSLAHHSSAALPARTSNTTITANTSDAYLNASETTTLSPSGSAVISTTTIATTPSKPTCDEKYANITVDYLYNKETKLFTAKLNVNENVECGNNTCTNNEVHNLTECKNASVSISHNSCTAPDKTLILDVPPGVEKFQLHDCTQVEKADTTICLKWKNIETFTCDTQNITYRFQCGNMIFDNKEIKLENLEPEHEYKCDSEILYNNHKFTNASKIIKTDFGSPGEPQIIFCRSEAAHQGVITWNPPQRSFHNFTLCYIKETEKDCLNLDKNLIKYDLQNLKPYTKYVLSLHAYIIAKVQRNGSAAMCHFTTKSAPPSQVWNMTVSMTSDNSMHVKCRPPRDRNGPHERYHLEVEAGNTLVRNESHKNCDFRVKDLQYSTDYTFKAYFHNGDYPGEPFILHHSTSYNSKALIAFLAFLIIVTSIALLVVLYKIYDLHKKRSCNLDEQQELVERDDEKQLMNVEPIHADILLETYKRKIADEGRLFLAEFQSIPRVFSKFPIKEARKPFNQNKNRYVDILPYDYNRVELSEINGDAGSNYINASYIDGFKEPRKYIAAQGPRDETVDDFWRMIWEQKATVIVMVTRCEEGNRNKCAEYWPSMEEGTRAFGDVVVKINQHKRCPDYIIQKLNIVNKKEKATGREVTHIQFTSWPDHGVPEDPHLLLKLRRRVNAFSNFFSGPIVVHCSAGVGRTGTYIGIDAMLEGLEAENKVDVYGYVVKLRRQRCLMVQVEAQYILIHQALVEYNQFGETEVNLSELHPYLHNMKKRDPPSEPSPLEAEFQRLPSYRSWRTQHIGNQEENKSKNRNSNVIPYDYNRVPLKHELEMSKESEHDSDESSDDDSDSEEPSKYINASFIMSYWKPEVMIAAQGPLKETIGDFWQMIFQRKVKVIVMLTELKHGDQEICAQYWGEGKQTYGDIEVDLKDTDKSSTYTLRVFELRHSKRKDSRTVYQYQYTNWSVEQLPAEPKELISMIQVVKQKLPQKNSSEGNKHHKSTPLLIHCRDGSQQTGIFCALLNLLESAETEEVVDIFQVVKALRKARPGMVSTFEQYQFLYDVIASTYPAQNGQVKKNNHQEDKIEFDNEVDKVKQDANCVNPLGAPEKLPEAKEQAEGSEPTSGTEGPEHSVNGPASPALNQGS
Sequence of Norway rat Vesicular Monoamine Transporter (VMAT2), neurotransmitter transporter, Slc18a2 (gene 25549) (Q01827 whole entry, looked up): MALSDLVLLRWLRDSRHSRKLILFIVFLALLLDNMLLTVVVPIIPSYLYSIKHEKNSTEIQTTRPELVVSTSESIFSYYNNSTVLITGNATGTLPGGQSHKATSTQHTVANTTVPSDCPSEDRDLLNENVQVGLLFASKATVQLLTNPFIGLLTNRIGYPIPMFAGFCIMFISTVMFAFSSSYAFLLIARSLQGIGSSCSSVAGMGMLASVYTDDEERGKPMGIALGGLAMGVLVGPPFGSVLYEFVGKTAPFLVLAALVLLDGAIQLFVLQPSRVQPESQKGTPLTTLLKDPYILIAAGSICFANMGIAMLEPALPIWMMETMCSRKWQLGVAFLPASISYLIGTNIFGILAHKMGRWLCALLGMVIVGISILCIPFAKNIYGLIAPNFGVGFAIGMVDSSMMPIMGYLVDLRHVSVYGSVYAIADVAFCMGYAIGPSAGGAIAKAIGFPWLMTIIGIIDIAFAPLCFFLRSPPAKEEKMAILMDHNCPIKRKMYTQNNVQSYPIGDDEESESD
Sequence of Estrogen receptor beta (Homo sapiens) (Q92731 whole entry, looked up, the tested form may be a part): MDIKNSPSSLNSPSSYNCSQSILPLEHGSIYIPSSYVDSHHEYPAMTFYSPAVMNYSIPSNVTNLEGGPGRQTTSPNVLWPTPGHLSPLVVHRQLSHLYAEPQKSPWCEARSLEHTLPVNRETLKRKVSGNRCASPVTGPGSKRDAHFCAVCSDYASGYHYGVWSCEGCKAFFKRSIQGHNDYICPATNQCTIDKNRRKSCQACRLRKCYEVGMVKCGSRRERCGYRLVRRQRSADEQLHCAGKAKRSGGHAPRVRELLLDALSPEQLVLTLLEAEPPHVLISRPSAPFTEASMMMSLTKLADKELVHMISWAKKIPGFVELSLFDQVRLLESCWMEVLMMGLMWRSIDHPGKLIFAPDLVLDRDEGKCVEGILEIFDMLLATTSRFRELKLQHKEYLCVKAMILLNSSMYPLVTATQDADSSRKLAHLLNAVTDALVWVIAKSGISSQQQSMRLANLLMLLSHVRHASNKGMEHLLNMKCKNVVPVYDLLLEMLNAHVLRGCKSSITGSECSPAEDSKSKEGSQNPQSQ
Sequence of human Acetylcholinesterase (AChE), ACHE (gene 43) (P22303 whole entry, looked up): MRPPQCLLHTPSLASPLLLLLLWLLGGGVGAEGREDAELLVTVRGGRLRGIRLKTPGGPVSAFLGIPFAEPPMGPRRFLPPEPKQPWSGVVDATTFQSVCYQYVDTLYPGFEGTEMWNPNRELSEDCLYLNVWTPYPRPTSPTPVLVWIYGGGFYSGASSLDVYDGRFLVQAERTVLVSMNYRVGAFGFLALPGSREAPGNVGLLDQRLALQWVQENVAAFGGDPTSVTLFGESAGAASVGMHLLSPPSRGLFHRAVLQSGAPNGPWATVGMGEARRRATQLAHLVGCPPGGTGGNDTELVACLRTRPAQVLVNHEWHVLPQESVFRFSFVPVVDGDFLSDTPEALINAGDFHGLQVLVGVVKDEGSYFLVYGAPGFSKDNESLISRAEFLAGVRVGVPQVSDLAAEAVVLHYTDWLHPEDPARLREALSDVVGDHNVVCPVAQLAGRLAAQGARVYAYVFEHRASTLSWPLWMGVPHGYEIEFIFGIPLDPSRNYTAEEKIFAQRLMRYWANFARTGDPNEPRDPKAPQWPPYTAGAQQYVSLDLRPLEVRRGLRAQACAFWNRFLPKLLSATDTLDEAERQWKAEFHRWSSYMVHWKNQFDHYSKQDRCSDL
Sequence of human CYP4F12, CYP4F12 (gene 66002) (Q9HCS2 whole entry, looked up): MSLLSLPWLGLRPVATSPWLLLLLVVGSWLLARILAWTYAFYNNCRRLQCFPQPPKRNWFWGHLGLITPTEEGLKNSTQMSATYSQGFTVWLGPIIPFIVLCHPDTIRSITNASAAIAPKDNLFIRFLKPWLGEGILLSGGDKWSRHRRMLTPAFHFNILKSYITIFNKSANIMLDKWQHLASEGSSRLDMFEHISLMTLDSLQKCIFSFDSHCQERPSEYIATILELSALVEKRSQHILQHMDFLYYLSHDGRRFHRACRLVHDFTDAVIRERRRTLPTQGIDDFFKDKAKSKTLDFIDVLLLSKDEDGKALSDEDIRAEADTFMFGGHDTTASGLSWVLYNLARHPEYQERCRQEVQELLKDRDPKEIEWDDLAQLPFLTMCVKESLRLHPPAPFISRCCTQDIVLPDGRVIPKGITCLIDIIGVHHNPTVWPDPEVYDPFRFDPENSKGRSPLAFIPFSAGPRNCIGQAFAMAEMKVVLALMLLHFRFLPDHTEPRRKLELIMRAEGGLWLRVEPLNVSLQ

For `O=C(NC(=O)c1c(F)cccc1F)Nc1ccc(Oc2ccc(C(F)(F)F)cc2Cl)cc1F`, the outcome [1] was “inactive”, the AC50 [2] was 12.4 µM (active) and the AC50 [3] was 1.37 µM (active). The AC50 [4] was 1.28 µM (active), the outcome [5] was “inactive” and the outcome [6] was “inactive”.

With `CC(=O)C=Cc1ccccc1` the outcome [1] was “inactive” and the outcome [6] was “inactive”.

For `O=C(O)CCl`, the outcome [1] was “inactive”.

With `COCC(=O)N(c1c(C)cccc1C)N1CCOC1=O` the outcome [7] was “inactive”, the outcome [8] was “inactive” and the outcome [9] was “inactive”. For the same compound, the outcome (Decorin, DCN (gene 1634)) was “inactive” and the outcome [10] was “inactive”.

With `c1ccc(Nc2ccc3ccccc3c2)cc1` the outcome [2] was “inactive”, the AC50 [3] was 5.24 µM (active) and the outcome [4] was “inactive”. For the same compound, the outcome [5] was “inactive”, the AC50 [7] was 31 µM (active) and the AC50 [8] was 31.6 µM (active). The outcome [9] was “inactive”, the outcome (Decorin, DCN (gene 1634)) was “inactive” and the AC50 [10] was 35.5 µM (active).

For `O=c1c(-c2ccc(O)cc2)coc2cc(O)cc(O)c12`, the AC50 [11] was 10.6 µM (active) and 12.2 µM (active) and 2.7 µM (active) and the outcome [12] was “inactive”.

With `CCCCCCCCCC(=O)O` the AC50 [13] was 2.83 µM (active).

For `CC(C)(c1ccc(O)cc1)c1ccc(O)cc1`, the AC50 [13] was 4.07 µM (active), the outcome [14] was “inactive” and the AC50 [12] was 12.5 µM (active) [middle of 4 runs].

For `CCN(CC)CCOc1ccc(C(=C(Cl)c2ccccc2)c2ccccc2)cc1`, the AC50 [12] was 5.01 µM (active).

With `CSc1ccc(Oc2ccc(S(N)(=O)=O)cc2CN(C)C)cc1C` the AC50 [13] was 8.72 µM (active) and the outcome [15] was “inactive”.

With `Cc1nc(-c2ccc3c(c2)CCN(CCC2CCC(NC(=O)/C=C/c4ccc(F)cc4)CC2)CC3)no1` (centres undefined) the outcome [13] was “inactive” and the outcome [11] was “inactive”.

With `CN(C)c1ccc(C(=C2C=CC(=[N+](C)C)C=C2)c2ccc(N(C)C)cc2)cc1` the AC50 [15] was 6.48 µM (active) and the AC50 [12] was 1.89 µM (active).

With `c1ccc2[nH]c(-c3cscn3)nc2c1` the outcome [11] was “inactive”.

With `C[C@]12CC[C@@H]3c4ccc(O)cc4C[C@@H](CCCCCCCCCS(=O)CCCC(F)(F)C(F)(F)F)[C@H]3[C@@H]1CC[C@@H]2O` (some centres undefined) the outcome [15] was “inactive”.

With `CCCCCCCCCCCCCCCCOS(=O)(=O)O` the AC50 [15] was 16.8 µM (active) and the AC50 [14] was 6.6 µM (active).

For `O=C(c1ccc(O)cc1O)c1ccc(O)cc1O`, the AC50 [11] was 6.91 µM (active).

With `CC1(C)C(=O)N(Br)C(=O)N1Br` the AC50 [13] was 2.18 µM (active).

For `NC(=NCCCCCCN=C(N)/N=C(\N)Nc1ccc(Cl)cc1)/N=C(\N)Nc1ccc(Cl)cc1`, the AC50 [11] was 20.5 µM (active) and the outcome [12] was “inactive”.

In the case of `O=C(O)Cn1c(=O)n(Cc2ccc(Br)cc2F)c(=O)c2ccc(Cl)cc21`, the outcome [14] is reported as “inactive”.

For `CCCN(C1CCN(C(=O)C2CCNCC2)CC1)[C@@H]1CCc2ccc(OC)cc2C1`, the AC50 [15] was 35.2 µM (active).

In the case of `CCCN(CCC)C(=O)SCC`, the outcome [15] is reported as “inactive”.

In the case of `COc1cc(-c2nc(NC(=O)c3cc4cc(C)cc(C)c4n3CC(=O)O)sc2CCC2CCCCC2)c(OC)cc1Cl`, the AC50 [14] is reported as 11.4 µM (active).

In the case of `CCCCCCCCCCCCc1ccccc1S(=O)(=O)O`, the AC50 [14] is reported as 5.18 µM (active).
